PubChem BioAssay (NCI)
The panel holds about 83,000 compounds, 20% with a hit somewhere; the sample as a whole holds those more often.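 For each line, cells grew in 96-well plates with the test compound present at a single concentration for 48 hours.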 Activity calls are given as the source filed them. How the source made its calls: active means growth percent below 10; inactive means the rest.

These molecules were tested on MDA-MB-468 breast (assay: NCI-60 one-dose screen, 48 h (100 = growth as untreated, 0 = no growth, -100 = all killed)). Details: 10 µM unless noted.

Row | Structure (SMILES) | growth
1 | O=S(=O)(Nc1nccs1)c1ccc(Nc2nc(-c3ccncc3)cs2)cc1 | 101% (inactive)
2 | CCc1cnn2c(NCc3ccc[n+]([O-])c3)cc(N3CCCC[C@H]3CCO)nc12 | -56.3% (active)
3 | Nn1c(CN2CCN(c3cc4c(cc3F)c(=O)c(C(=O)O)cn4C3CC3)CC2)n[nH]c1=S | 99.2% (inactive)
4 | Fc1ccc(C2CC(c3cccc(Nc4ccncc4)c3)=NN2c2ccc(Cl)cc2)cc1 (stereo not given) | 63.6% (inactive)
5 | CN(C)CCNc1nc2ccccc2c2c(=O)c3cc(F)ccc3sc12 | -28.1% (active)
6 | O=C(Nc1ccc(Br)c(Cl)c1)c1cc(F)ccc1O | -24.5% (active)
7 | COc1ccc(N2CCN(C3=C(Cl)C(=O)C(C)=C(C)C3=O)CC2)cc1 | 74.1% (inactive)
8 | CC(C)(C)OC(=O)N1CCc2c(sc3ncnc(N/N=C/c4cccc(Br)c4)c23)C1 | 52.2% (inactive)
9 | C/C(O)=C(\C=N\C(N)=S)C(=O)Nc1ccccc1 | 92.8% (inactive)
10 | CCCCCC[n+]1ccc(SCC(=O)n2ccc3ccccc32)c2ccccc21 | 4.72% (active)
11 | Cc1csc(Nc2cccc(Nc3nc(C)cs3)c2)n1 | 47.6% (inactive)
12 | C=C1C(=O)O[C@H]2[C@H]1CC/C(COC(=O)NCCCCNC(=O)OC/C1=C/CC[C@@]3(C)O[C@H]3[C@H]3OC(=O)C(=C)[C@@H]3CC1)=C\CC[C@@]1(C)O[C@@H]21 | -14.8% (active)
13 | CC(C)(C)OC(=O)N1CCCN(CCNc2nccc(-c3c(-c4cccc(O)c4)nc4sccn34)n2)S1(=O)=O | 97.3% (inactive)
14 | CC/C(=C(\CC)c1ccc(OCC[N+](C)(C)C)cc1)c1ccc(OC)cc1 | 2.58% (active)
15 | N#Cc1cccc(-c2cc(-c3ccc4c(c3)OCCO4)[nH]n2)c1 | 18.6% (inactive)
16 | O=Cc1c(OCc2cnnn2CC(=O)Nc2ccc(Br)cc2)ccc2ccccc12 | 95.6% (inactive)
17 | C#CCOc1cccc(Nc2ncc3ncn(C4CCN(C(=O)CCl)C4)c3n2)c1 (stereo not given) | 24.5% [6.25 µM] (inactive)
18 | COc1ccc(C2C(C#N)=C(N)Oc3n[nH]c(-c4cccs4)c32)cc1I (stereo not given) | 86.8% (inactive)
19 | N#CN1CC[C@H](C(=O)Nc2ncc(-c3ccccc3)s2)C1 | -49.9% (active)
20 | CCN1C2=C(SC(=S)C1=C1SC(C(=O)OC)=C(C(=O)OC)S1)SC(=Nc1ccc(OC)cc1)C2=O | -78% (active)

Row | Structure (SMILES) | growth
21 | Clc1ccc(-c2ccc(CNCC3CCNCC3)o2)c(-c2ccccc2)c1 | -79.1% (active)
22 | COc1ccc(NC(=O)c2ccc(Cl)cc2Cl)cc1 | 96.5% (inactive)
23 | CCOC(OCC)C(=O)c1ccccc1 | 102% (inactive)
24 | Nc1n[nH]c2ccc([C@@H]3Nc4cc5c(cc4[C@H]4C6CCC(C6)[C@@H]34)C(=O)NC5)cc12 (stereo not given in full) | -9.96% (active)
25 | CCCCn1c(=O)c(/C=C/C(=O)/C=C/c2cc3ccccc3n(CCCC)c2=O)cc2ccccc21 | -59.4% (active)
26 | CN1CCCNc2c(c(=O)c2=O)NCCCN(C)CCCNc2c(c(=O)c2=O)NCCCN(C)CCCNc2c(c(=O)c2=O)NCCCN(C)CCCNc2c(c(=O)c2=O)NCCCN(C)CCCNc2c(c(=O)c2=O)NCCCN(C)CCCNc2c(c(=O)c2=O)NCCCN(C)CCCNc2c(c(=O)c2=O)NCCC1 | 32.9% (inactive)
27 | CN(C)CCNc1cccc2sc3ccc(O)cc3c(=O)c12 | 28.1% (inactive)
28 | COc1cc(C2C(C(=O)c3cccs3)=C(O)C(=O)N2CCN2CCOCC2)cc(OC)c1OC (stereo not given) | 101% (inactive)
29 | COc1cc2c(c(OC)c1OC)CCC(c1cccc(C(=O)Nc3ccccc3Br)c1)O2 (stereo not given) | 85.2% (inactive)
30 | CCCCC/C=C\C/C=C/CCCCCCCCNC(=O)Nc1ccc([N+](=O)[O-])cc1 | 84.5% (inactive)
31 | C=C1CCC2C(C)(CO)C(O)CCC2(C)C1C/C=C1/C(=O)OCC1O/C=C/c1ccccc1 (stereo not given) | 80.5% (inactive)
32 | COc1ccc(-c2nc(/C=N/Nc3cc(C)nc4ccc(Br)cc34)c(C)o2)cc1 | -78.9% (active)
33 | CC[C@]12C=CCN3CC[C@@]4(c5ccc(OC)cc5N(C)[C@H]4[C@@](O)(C(=O)OC)[C@@H]1OC(=O)CCN1CCc4ccccc4C1)[C@@H]32 | 69.7% (inactive)
34 | N#CCCN1C/C(=C/c2ccc(Br)cc2)C(=O)/C(=C/c2ccc(Br)cc2)C1 | -71.3% (active)
35 | CCc1cccc(CC)c1NC(=O)c1sc2nc3c(cc2c1N)CCCC3 | 79.3% (inactive)
36 | O=C(Nc1cccc(Cn2c(=O)[nH]c3ccc(Oc4ncccn4)cc3c2=O)c1)c1cc(Cl)cc(Cl)c1 | 50.5% (inactive)
37 | CN1C(=O)/C(=C/C=C/c2ccco2)SC1=S | 5.83% (active)
38 | Nc1ncnc2c1CN(Cc1ccccc1)CC2 | 112% (inactive)
39 | C=C(C)[C@@H]1CC[C@]2(C(=O)N3CCN(C)CC3)CC[C@]3(C)[C@H](CC[C@@H]4[C@@]5(C)CC[C@H](O)C(C)(C)[C@@H]5CC[C@]43C)[C@@H]12 | -67.3% (active)
40 | N=C(N)c1ccc(-c2ccc(-c3cc(Cl)cc(Cl)c3)o2)o1 | -69.1% (active)
